Changes are numbered by the printed parent chain. Over roughly 5,800 sequences, “enrichment r” has its median near 0.54; the highest 2% begin near 16. Only a selection was taken, and the highest values are over-represented in it overall.

B1: chrX:48700291:48700392:+|CDS|ENSG00000101945|unk|FALSE|unique (ssRNA)
RNA: GGGAGUUCUACAGUCCGACGAUCGCUCCGUCGCUGGGAGCAGGAGCUCAAUGCCAAGCGCAGCCAUCUGGGACGCAUCACUGUAGAGAAUGAGGUGGACCUGGACGGCCCUCCGCGGGCCUUCGUGUACAUCAAUGAGUACCGCAACAGAGGAUUGAGCAUCA
B2: chr11:69651696:69651723:+|3pUTR|ENSG00000110092|msi1_unk|total|mutant (ssRNA)
RNA: GGGAGUUCUACAGUCCGACGAUCGAGGAUCCGGUUCCAUCCUUUACGUGUUUAAAAAAAAGCAUAAAAACAUUUUAAAAACACCGAAAAAUUCAGCAAACCAUUUUUAAAGCCGAAGAGGGUUUCCGGCCGAAAAACAUAUUCCAACAGAGGAUUGAGCAUCA
B3: chr10:121957106:121957207:-|3pUTR|ENSG00000107672|msi1|total|mutant (ssRNA)
RNA: GGGAGUUCUACAGUCCGACGAUCUGUAUCGUACAUAUUGUAUGAUUCAACAUUUUUAAAGGCAGAUUGUUUUCCGUAAAAUGCCGCUUUUGACCGUUAAUAAAUUUGUCAUGGUUGUCUUUGAUUAAAGGAAACUCACCGCCACAACAGAGGAUUGAGCAUCA
B4: chr8:30995801:30996592:-|three_prime_utr|ENSG00000172733|control|control|control (ssRNA)
RNA: GGGAGUUCUACAGUCCGACGAUCUUGUUUUUUUUAAUUCAUCAAGCCUUUCGUUUUCAAACCACCAUUUGUCAGCCUUGAGGUAGAGAGACAUAUAGAUUUGAAAAUACUUUCUUAAGAGAUCAUGUAACUAUAUAACUCUGACAACAGAGGAUUGAGCAUCA
B5: chr11:69651733:69651797:+|3pUTR|ENSG00000110092|msi1_unk|FALSE|overlapping (ssRNA)
RNA: GGGAGUUCUACAGUCCGACGAUCAAAACAUUUUAAAAACAUAGAAAAAUUCAGCAAACCAUUUUUAAAGUAGAAGAGGGUUUUAGGUAGAAAAACAUAUUCUUGUGCUUUUCCUGAUAAAGCACAGCUGUAGUGGGGUUCUAGCAACAGAGGAUUGAGCAUCA
B6: chr20:13714314:13714426:-|3pUTR|ENSG00000089048|unk|total|mutant (ssRNA)
RNA: GGGAGUUCUACAGUCCGACGAUCUUUUUCCCGCCAUAAAGGAUGGAAGUCAAGAACUUUUUGUUGUUCCGUCAUGUUAAGUACCGUUUAUGAAAUUAACUUGUAAAUAAAAGUGUAAAAUAUUUUCAUUAUUUUGUACCGCACCAACAGAGGAUUGAGCAUCA
B7: chr2:206311781:206311882:+|3pUTR|ENSG00000204186|unk|FALSE|unique (ssRNA)
RNA: GGGAGUUCUACAGUCCGACGAUCUAGUGUUUAGAGUCCUUUCAUUUUAAGAUUCAGAAACAGCCUUUGUCCAACAUUUUCUGUAGAAGAACUUCAUCUUAAUUUAUGUCACAAAAUAAUUUAGCACCGUAUAUAGAAUUUUGUCAACAGAGGAUUGAGCAUCA
B8: ENSG00000198589:be:win_9051|3pUTR|ENSG00000198589|bound_else_gene|NA|bound_elsewhere_windowed (ssRNA)
RNA: GGGAGUUCUACAGUCCGACGAUCGUAAAUGUAAUUUAAAACAUCUCAAUUAAGUCUGUCUAUCAAUAUUGUUCUUCAAGCAUGUUUUAGACCUAGAAAAGUAUGGUUUGGGGGAGGCUAUUUUAUUGUGUGGUUAGCACAAGGCAACAGAGGAUUGAGCAUCA
B9: chr11:69651696:69651723:+|3pUTR|ENSG00000110092|msi1_unk|FALSE|overlapping (ssRNA)
RNA: B2 RNA with C30U, C31A, C83U, C84A, C112U, C113A, C125U, C126A, C129U, C130A
B10: chr20:13714314:13714426:-|3pUTR|ENSG00000089048|unk|FALSE|unique (ssRNA)
RNA: B6 RNA with C30U, C31A, C68U, C69A, C83U, C84A, C138U, C139A
B11: chr21:14371318:14371404:-|3pUTR|ENSG00000155304|msi1_unk|FALSE|overlapping (ssRNA)
RNA: GGGAGUUCUACAGUCCGACGAUCUAUGAAUAACAAUCUGAAGUCUUUUCAUAAAAAAAAUUAAUAAACUUUAGUUGUACAUUUAGCCAGUGUUAUUUGAAGUAUGUAACUUUUAAAAUAUUAAGUGUCUUGUAUGAUUAGAAUCAACAGAGGAUUGAGCAUCA
B12: chr10:121957106:121957207:-|3pUTR|ENSG00000107672|msi1|FALSE|bound_elsewhere (ssRNA)
RNA: B3 RNA with C73U, C74A, C83U, C84A, C93U, C94A
B13: chr2:206311781:206311882:+|3pUTR|ENSG00000204186|unk|total|mutant (ssRNA)
RNA: B7 RNA with U24C, A25C, U31C, A32C, U83C, A84C, U121C, A122C, U133C, A134C

MSI1 full-length, sequence (Q61474 whole entry): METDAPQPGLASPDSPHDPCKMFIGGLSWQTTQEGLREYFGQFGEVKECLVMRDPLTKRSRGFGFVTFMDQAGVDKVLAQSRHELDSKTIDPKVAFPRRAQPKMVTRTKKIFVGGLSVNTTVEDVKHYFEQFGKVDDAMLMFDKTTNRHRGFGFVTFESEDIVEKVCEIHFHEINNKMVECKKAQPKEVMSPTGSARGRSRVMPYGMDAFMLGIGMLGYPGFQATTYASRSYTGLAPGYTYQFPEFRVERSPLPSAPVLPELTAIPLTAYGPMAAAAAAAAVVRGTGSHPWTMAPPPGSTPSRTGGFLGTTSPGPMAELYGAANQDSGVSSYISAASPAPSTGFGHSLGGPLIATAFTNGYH

This test concerns the target MSI1 full-length (mouse, UniProt Q61474 1-362). Briefly: nsRBNS (natural sequence RNA bind-n-seq); RBNS binding buffer (assumed for nsRBNS): 25 mM Tris pH 7.5, 150 mM KCl, 3 mM MgCl2, 0.01% Triton X-100, 500 ug/ml BSA, 20 U/ml SUPERase-In, 4 C; UNK is unkempt and MSI1 is Musashi-1; names of the RNAs are library labels; protein concentration not given here; high values mean tight binding.
On to B1, for which the binding signal was 0.398 enrichment R.

B2: the binding signal stood at 0.383 enrichment R.

The molecule B3 showed a binding signal of 0.237 enrichment R.

The molecule B4 came in with a binding signal of 0.712 enrichment R.

Turning to B5, the binding signal stood at 13.6 enrichment R.

B6 returned a binding signal of 0.796 enrichment R.

In turn, B7 registered a binding signal of 16.7 enrichment R.

In turn, B8 yielded a binding signal of 3.05 enrichment R.

For B9, the binding signal stood at 17.8 enrichment R.

On to B10, for which the binding signal worked out at 58.4 enrichment R.

B11 returned a binding signal of 6.15 enrichment R.

Turning to B12, the binding signal was 17.9 enrichment R.

B13 gave a binding signal of 0.669 enrichment R.
